Compound activity (PubChem BioAssay)
An excerpt weighted towards active compounds, which were near 12% of everything screened.
HP1b chromo inh: inhibitors of HP1-beta chromodomain binding to methylated histone tails | P83916 | AlphaScreen HP1-beta / biotin-H3K9me3 peptide binding | Potency, µM (titrated, usually from 114 µM), without a hit: at the top dose activity change, negative = inhibition, most hits filed as inhibitors | actives 0.56% (n = 390,000); note: potency is the fitted concentration of half-maximal effect; nearly all actives have a fitted effect of over 70% in size
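Compound inhibition of the preformed complex between 50 nM HP1-beta and 50 nM biotinylated H3K9me3 peptide was read by AlphaScreen. Buffer was PBS pH 7.4 with 0.01% Tween-20. Incubations ran 30 min at room temperature, with 10 ug/mL donor/acceptor beads.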
Sfp PPTase inh: Sfp phosphopantetheinyl transferase inhibition | actives 3.5% (n = 310,000) | AID 1490 | Q9F4F7 | Biochemical Sfp PPTase activity, qHTS | Potency, µM, without a hit: largest response in the series, negative = inhibition, hits mostly inhibitors;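 note: the enzyme is Sfp with the accession as filed and its product quenches rhodamine fluorescence; potency is the fitted concentration of half-maximal effect; 0% = enzyme reaction without inhibitor and -100% = no enzyme wells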
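Buffer: 50 mM Hepes-Na pH 7.6, 10 mM MgCl2, 0.01% Nonidet P-40, 0.01% BSA. Enzyme 15 nM, pre-exposed to compound 15 min; substrates then added and fluorescence change tracked over 30 min.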
G9a inh-1: blocks human histone lysine methyltransferase G9a; G9a H3K9 monomethylation, AlphaScreen, 2 h; actives 8.8% (n = 350,000); AID 504332; Potency, µM (titrated, usually from 102 µM), inactives show at the top dose activity, negative = inhibition, usual class: inhibitors; note: potency is the fitted concentration of half-maximal effect; % is set by controls: 0 for no effect and ±100 for the full control effect; nearly all actives have a fitted effect of over 75% in size
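Chemiluminescent proximity detection of H3K9 monomethylation, read after 10 min bead incubation in the dark. Reaction: 20 nM G9a, 500 nM biotin-H3K9 peptide, 20 uM SAM cofactor, 2 h, room temperature, following 15 min enzyme-compound preincubation.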
BAZ2B block: blocks human BAZ2B. Q9UIF8. AlphaScreen BAZ2B-H3K14Ac peptide displacement. Potency, µM (highest dose often 114 µM), without a hit: at the top dose activity change, negative = inhibition, hits mostly inhibitors. actives 4.4% (n = 360,000); note: potency is the fitted concentration of half-maximal effect; % is set by controls: 0 for no effect and ±100 for the full control effect; nearly all actives have a fitted effect of over 60% in size
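AlphaScreen luminescence quantifies BAZ2B engagement of H3K14Ac peptide; the protein and biotinylated peptide are both at 50 nM final, buffer PBS pH 7.4 with 0.01% Tween-20, all steps at room temperature.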
JMJD2A Tudor inh: inhibitors of human JMJD2A Tudor domain; O75164; AlphaScreen JMJD2A-Tudor / H3K4me3 peptide binding; Potency, µM (titrated, usually from 114 µM), for the others: at the highest dose activity change, negative = inhibition, usual class: inhibitors; actives 4.4% (n = 390,000); AID 504339; note: potency is the fitted concentration of half-maximal effect; % is set by controls: 0 for no effect and ±100 for the full control effect; nearly all actives have a fitted effect of over 50% in size
G9a inh-2: confirmation of human histone methyltransferase G9a inhibitors; shares compounds with JMJD2A Tudor inh; G9a H3K9 monomethylation, AlphaScreen, 2 h; Potency, µM, usual class: inhibitors; actives 89% (n = 370); AID 588344; note: potency is the fitted concentration of half-maximal effect; nearly all actives have a fitted effect of over 65% in size
RGS4 confirm: confirmation of human RGS4 inhibitors. shares compounds with JMJD2A Tudor inh. RGS4 GAP activity, Transcreener GDP fluorescence polarization. Potency, µM, actives largely listed as inhibitors. actives 80% (n = 25)
Active calls of the source: *; ? = inconclusive; nt = not tested or not shown; [ ] = dose if it differs, or a comment. Calls come from the whole dose curve; as a rule, active = well fitted curve in the direction sought with a large enough effect; inconclusive = small, poorly fitted or top-dose-only effect, or another doubt; inactive = no such curve, though single readings can be large; an effect the other way counts as inactive or inconclusive.

SMILES | HP1b chromo inh | Sfp PPTase inh | G9a inh-1 | BAZ2B block | JMJD2A Tudor inh | G9a inh-2 | others
NC(=O)CSc1ccc(Br)cc1 | -4% | 14% | 2%[12.7 µM] | 8% | -28%[57.1 µM] | nt
CCN(CC)c1ccc(NC(=O)COC(=O)c2cccs2)cc1 | -8% | -6% | 1.3µM* | 45µM* | ? | 2.2*
Cc1ccc(OCC(=O)Nc2cccc(-c3nc4ccccc4s3)c2)cc1 | -14% | nt | 2.5µM* | 1% | -12% | 11*
CCOC(=O)c1cnc(-n2nc(C)cc2C)nc1Nc1ccc(N(C)C)cc1 | ? | -12% | 0.89µM* | 1.8µM* | 1.1µM* | 1.6*
CCN(CC)c1ccc(NC(=O)COC(=O)c2ccc3ccccc3n2)cc1 | ? | ? | ? | 50µM* | ? | 6.3*
CCN1CCN(C(c2ccc(OC)c(OC)c2)c2nnnn2C(C)(C)C)CC1 (stereo not given) | 13% | -2% | -13%[12.7 µM] | ? | -10%[11.4 µM] | nt
CCOC(=O)C1CN(C(C)(C)C)C(=O)C1=O (stereo not given) | 15% | -14% | -50% | -11% | -18% | nt
COc1cc(/C=N/Nc2ccc(Cl)c(C(=O)O)c2)ccc1OC(=O)c1ccc(F)cc1 | 7% | -15% | ? | ? | ? | nt
Cc1cccc(N2C(=O)CS(=O)(=O)C23C(=O)N(Cc2c(F)cccc2Cl)c2ccccc23)c1 (stereo not given) | 16% | nt | -33%[59 µM] | 2%[57.1 µM] | -17% | nt
CCOc1cccc(CNc2ccc(O)cc2)c1OCc1ccccc1Cl | ? | -13% | 4.5µM* | ? | 45µM* | 3.2*
COc1ccc(NCc2nnc(SCC(=O)c3ccc(OC)cc3)n2C)cc1 | 18% | -8% | ? | -1% | 56µM* | 11*
CCN(Cc1ccncc1)Cc1c(O)ccc2ccccc12 | ? | -3% | 1.4µM* | -29% | 79µM* | 0.36*
CC(C)C[C@@H](CNCC(=O)[C@H](CC(C)C)NC(=O)c1[nH]cnc1C(=O)N[C@@H](C)CN)NC(=O)c1nc[nH]c1C(=O)N[C@@H](Cc1ccccc1)C(=O)O | 35% | nt | nt | nt | -29% | nt
COc1cc(/C=c2/sc3nc(-c4ccccc4)c(-c4ccccc4)n3c2=O)cc(OC)c1OC | -8% | 17% | ? | -36% | -17% | nt
CC1(C)CC(=O)C2=C(C1)N=c1s/c(=C/c3ccc(F)c(F)c3)c(=O)n1C2c1ccc(F)cc1 (stereo not given) | -2% | 13% | -9%[59 µM] | 1% | -20% | nt
CCOC(=O)N1CCc2c(sc(NCc3cccc(F)c3)c2C(=O)Nc2ccc(OCC)cc2)C1 | -13% | nt | 2µM* | ? | ? | 3.6*
O=C(O)CN1C(=O)/C(=C\c2cccc(OCc3ccccc3F)c2)SC1=S | ? | 10% | ? | -32% | ? | nt
CCOC(=O)c1cc2c(=O)n3ccccc3nc2n(Cc2ccco2)c1=NC(=O)c1ccc(OC)cc1 | 22% | ? | -12% | -8% | 9% | nt
COc1ccc(-n2nc3cc(C)c(N)cc3n2)cc1Cl | 15% | 79µM* | 0.71µM* | 79µM* | 56µM* | 0.5*
O=C(COC(=O)CCCNC(=O)c1ccc(Cl)cc1)NCc1ccccc1Cl | 15% | 21% | ? | 1% | -13% | nt
COc1ccc(CCNC(=O)c2cc(-c3ccc(Cl)cc3)on2)cc1OC | 26% | nt | -6%[59 µM] | 3% | -25% | nt
CCOc1ccc(S(=O)(=O)Nc2nc3ccccc3nc2N2CCN(C)CC2)cc1 | 30% | 9% | ? | -28% | -12% | ?
O=S(=O)(c1cccc2nsnc12)N1CCN(c2ccc(F)cc2)CC1 | -4% | -5% | ? | nt | ? | nt
Cn1c(SCC(=O)NCc2ccccc2)nnc1-c1ccc(NC(=O)CCc2ccccc2)cc1 | 20% | 14% | ? | ? | -13% | 11*
CN(CC1COc2ccccc2O1)C(=O)CSc1nncs1 (stereo not given) | 37% | nt | nt | nt | -7% | nt
O=C(CCN1CCC(c2ccccc2)C1)c1ccc2c(c1)OCCO2 (stereo not given) | 13% | 50µM* | 7.9µM* | ? | -24% | 5.1*
O=C(NC1CCCCC1)C(c1ccc(F)cc1)N(Cc1ccco1)C(=O)c1csnn1 (stereo not given) | -4% | -17% | 19% | -8% | -14% | nt
O=C(/C=C/N1CCN(Cc2ccccc2)CC1)C(F)(F)F | 30% | 25% | -3% | -19% | -11% | nt
